About 79,000 compounds went through this panel and 15% of them were active in at least one assay; those are over-represented in the sample as a whole. Calls of active or inactive are those of the source. Rule as the data show it: active = growth inhibition above about 70%; inactive = the rest.
Tests used:
[1] = NCI Yeast Anticancer Drug Screen. Data for the mec2-1 strain (AID 157); details: S. cerevisiae mec2-1 strain, stronger effect = higher value
Outline: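 Using mec2-1 yeast: add compound, measure growth, express inhibition versus vehicle-treated cultures.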

[2] = NCI Yeast Anticancer Drug Screen. Data for the rad14 strain (AID 159);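 also: 0% = growth of vehicle-treated control cultures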; details: S. cerevisiae rad14 strain growth inhibition, stronger effect = higher value
Outline: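 Growth inhibition vs vehicle controls; genetically altered yeast strain (DNA damage repair defect) treated with test compounds.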

[3] = NCI Yeast Anticancer Drug Screen. Data for the sgs1 mgt1 strain (AID 161);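 also: 0% = growth of cultures given vehicle only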; details: S. cerevisiae sgs1 mgt1 strain, stronger effect = higher value
Outline: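 Yeast cells carrying a defined DNA-repair defect were exposed to test compounds. Growth inhibition was measured relative to vehicle-treated controls.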

[4] = NCI Yeast Anticancer Drug Screen. Data for the CLN2oe strain (AID 163);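 also: 0% = growth of vehicle-only control cultures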; details: S. cerevisiae CLN2oe strain, stronger effect = higher value
Outline: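 Whole-cell yeast growth assay. A strain engineered for altered cell-cycle control received compound, and inhibition relative to vehicle-treated cultures was recorded.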

[5] = NCI Yeast Anticancer Drug Screen. Data for the cln2 rad14 strain (AID 165);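 also: 0% = growth equal to vehicle treated cultures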; details: S. cerevisiae cln2 rad14 strain, stronger effect = higher value
Outline: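 Yeast strain cln2 rad14, bearing defects in cell cycle control and DNA repair, serves as the test system; values reflect growth inhibition compared with vehicle.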

[6] = NCI Yeast Anticancer Drug Screen. Data for the bub3 strain (AID 167); details: S. cerevisiae bub3 mutant strain, stronger effect = higher value
Outline: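 Readout: yeast growth inhibition, expressed relative to vehicle-only wells. The test organism is a mutant strain from a panel with lesions in DNA repair or checkpoint genes.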

[7] = NCI Yeast Anticancer Drug Screen. Data for the wt2 strain (AID 169);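 also: 0% = growth of vehicle-treated yeast cultures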; details: S. cerevisiae wt2 strain growth inhibition, stronger effect = higher value
Outline: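 Treated yeast vs. vehicle-treated yeast: growth inhibition determined.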

[8] = NCI Yeast Anticancer Drug Screen. Data for the mlh1 strain (AID 171);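 also: 0% = growth of vehicle-treated control cultures of the same strain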; details: S. cerevisiae mlh1 strain growth inhibition, stronger effect = higher value
Outline: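 A yeast strain with a defined genetic lesion serves as the test organism. Cultures receive compound or vehicle, and growth is measured.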

[9] = NCI Yeast Anticancer Drug Screen. Data for the mlh1 rad18 strain (AID 175); details: S. cerevisiae mlh1 rad18 strain growth inhibition, stronger effect = higher value
Outline: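 Steps: expose repair-defective yeast to compound; measure growth; express inhibition against vehicle-treated controls.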

[10] = NCI Yeast Anticancer Drug Screen. Data for the rad18 strain (AID 177); details: S. cerevisiae rad18 mutant growth inhibition, stronger effect = higher value
Outline: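 Measured value is growth inhibition of a yeast strain bearing a DNA repair alteration, referenced to vehicle-treated cells.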

[11] = NCI Yeast Anticancer Drug Screen. Data for the rad52 strain (AID 147);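 also: 0% = growth of vehicle-treated control cultures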; details: S. cerevisiae rad52 mutant growth inhibition, stronger effect = higher value
Outline: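 Here a repair-compromised yeast strain receives each compound; its growth is then quantified and normalised to vehicle-only controls.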

[12] = NCI Yeast Anticancer Drug Screen. Data for the wt1 strain (AID 149);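 also: 0% = growth of vehicle-treated wt1 cultures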; details: S. cerevisiae wt1 strain (SPY 50644) growth inhibition, stronger effect = higher value
Outline: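 Growth inhibition read against vehicle controls after compound exposure of the wt1 yeast strain.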

[13] = NCI Yeast Anticancer Drug Screen. Data for the rad50EPP+ strain (AID 151);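 also: 0% = growth of vehicle-treated control cultures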; details: S. cerevisiae rad50 mutant strain, stronger effect = higher value
Outline: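 Read-out is yeast growth inhibition relative to vehicle; cells used were the rad50EPP+ strain.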

[14] = NCI Yeast Anticancer Drug Screen. Data for the mgt1 strain (AID 153); details: S. cerevisiae mgt1 mutant growth inhibition, stronger effect = higher value
Outline: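 Measured: inhibition of mgt1 yeast growth by compound, normalized to vehicle-treated cultures.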

[15] = NCI Yeast Anticancer Drug Screen. Data for the rad50 strain (AID 155);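 also: 0% = growth of vehicle-only cultures of the same strain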; details: S. cerevisiae rad50 strain growth inhibition, stronger effect = higher value
Outline: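 Readout: growth inhibition relative to vehicle-treated cultures. Compound exposure was carried out in a genetically defined yeast strain deficient in DNA damage repair.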

[16] = NCI Yeast Anticancer Drug Screen. Data for the sgs1 strain (AID 173);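 also: 0% = growth of vehicle-only control cultures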; details: S. cerevisiae sgs1 mutant, stronger effect = higher value
Outline: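 A genetically defined yeast mutant is incubated with the test compound, and its growth is compared to that of the same strain given vehicle.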

[17] = at 5.0 µM (retest, dose inferred, filed as 0.5)
[18] = at 50.0 µM (retest, dose inferred, filed as 5.0)

Measured: growth inhibition

Cc1cc(O)c2c(c1O)C(=O)C13C(=C2O)C(=O)C2C(O)C1C1C(O)C3C(=O)C3=C(O)c4c(O)cc(C)c(O)c4C(=O)C321 (stereo unspecified)
inactive: [2]; at 1.2 µM -6% | [2]; at 3.7 µM 9% | [2]; at 11.0 µM 52% | [3]; [17] 37% | [4]; at 1.2 µM 18% | [4]; at 3.7 µM 17% | [5]; [17] 28% | [5]; at 50.0 µM 29.8% | [6]; at 1.2 µM -5% | [6]; at 3.7 µM 4% | [6]; [17] 59% | [6]; at 11.0 µM 27% | [7]; at 1.2 µM 12% | [7]; at 3.7 µM 26% | [7]; at 11.0 µM 52% | [8]; at 1.2 µM 18% | [8]; at 3.7 µM 15% | [8]; at 11.0 µM 43% | [9]; [17] 58% | [9]; at 50.0 µM 63.4% | [10]; at 1.2 µM -3% | [10]; at 3.7 µM -4% | [10]; at 11.0 µM 15%
active: [1]; [17] 75% | [1]; at 11.0 µM 76% | [1]; at 33.0 µM 86% | [1]; [18] 93% | [1]; at 50.0 µM 85.3% | [1]; at 100.0 µM 83% | [2]; at 33.0 µM 77% | [2]; at 100.0 µM 80% | [3]; [18] 86% | [3]; at 50.0 µM 79.2% | [4]; at 11.0 µM 84% | [4]; at 33.0 µM 91% | [4]; at 100.0 µM 83% | [5]; [18] 91% | [6]; at 33.0 µM 82% | [6]; [18] 87% | [6]; at 50.0 µM 77% | [6]; at 100.0 µM 84% | [7]; at 33.0 µM 87% | [7]; at 100.0 µM 85% | [8]; at 33.0 µM 79% | [8]; at 100.0 µM 83% | [9]; [18] 86% | [10]; at 33.0 µM 73% | [10]; at 100.0 µM 84%

O=C(O)c1cccc2cccc(-c3c4ccc(=O)cc-4oc4cc(O)ccc34)c12
inactive: [11]; at 1.2 µM 8% | [11]; at 3.7 µM 33% | [12]; at 1.2 µM -5% | [12]; at 3.7 µM 5% | [12]; at 11.0 µM 54% | [12]; at 33.0 µM 69% | [13]; at 1.2 µM 10% | [13]; at 3.7 µM 29% | [14]; at 1.2 µM 20% | [14]; at 3.7 µM 41% | [15]; at 1.2 µM 29% | [15]; at 3.7 µM 56% | [15]; [17] 29% | [1]; at 1.2 µM 18% | [1]; at 3.7 µM 24% | [1]; [17] 53% | [2]; at 1.2 µM 10% | [2]; at 3.7 µM 13% | [2]; at 11.0 µM 55% | [3]; [17] 1% | [4]; at 1.2 µM 16% | [4]; at 3.7 µM 9% | [5]; [17] 61% | [6]; at 1.2 µM 34% | [6]; at 3.7 µM 69% | [7]; at 1.2 µM 17% | [7]; at 3.7 µM 26% | [7]; at 11.0 µM 48% | [8]; at 1.2 µM 7% | [8]; at 3.7 µM 18% | [8]; at 11.0 µM 63% | [16]; at 1.2 µM 34% | [16]; at 3.7 µM 31% | [9]; [17] 27%
active: [11]; at 11.0 µM 79% | [11]; at 33.0 µM 78% | [11]; at 100.0 µM 94% | [12]; at 100.0 µM 94% | [13]; at 11.0 µM 70% | [13]; at 33.0 µM 73% | [13]; at 100.0 µM 93% | [14]; at 11.0 µM 79% | [14]; at 33.0 µM 88% | [14]; at 100.0 µM 96% | [15]; at 11.0 µM 82% | [15]; at 33.0 µM 79% | [15]; [18] 97% | [15]; at 50.0 µM 90.5% | [15]; at 100.0 µM 92% | [1]; at 11.0 µM 85% | [1]; at 33.0 µM 85% | [1]; [18] 94% | [1]; at 50.0 µM 91.5% | [1]; at 100.0 µM 93% | [2]; at 33.0 µM 74% | [2]; at 100.0 µM 93% | [3]; [18] 95% | [4]; at 11.0 µM 70% | [4]; at 33.0 µM 81% | [4]; at 100.0 µM 90% | [5]; [18] 95% | [6]; [17] 72% | [6]; at 11.0 µM 91% | [6]; at 33.0 µM 93% | [6]; [18] 94% | [6]; at 100.0 µM 92% | [7]; at 33.0 µM 85% | [7]; at 100.0 µM 96% | [8]; at 33.0 µM 87% | [8]; at 100.0 µM 91% | [16]; at 11.0 µM 74% | [16]; at 33.0 µM 85% | [16]; at 100.0 µM 95% | [9]; [18] 98% | [9]; at 50.0 µM 90%

N#C/C(=C/N1C(=O)/C(=C/c2ccc([N+](=O)[O-])cc2)SC1=S)c1nc2ccccc2s1
active: [11]; at 100.0 µM 77% | [13]; at 33.0 µM 86% | [13]; at 100.0 µM 87% | [15]; at 50.0 µM 87.3% | [15]; at 100.0 µM 79% | [1]; at 50.0 µM 81.7% | [2]; at 100.0 µM 84% | [3]; at 50.0 µM 85.6% | [6]; at 50.0 µM 86% | [7]; at 100.0 µM 75% | [8]; at 100.0 µM 82% | [16]; at 100.0 µM 82% | [9]; at 50.0 µM 87.8% | [10]; at 100.0 µM 82%
inactive: [11]; at 1.2 µM 5% | [11]; at 3.7 µM 9% | [11]; at 11.0 µM 18% | [11]; at 33.0 µM 36% | [12]; at 1.2 µM 4% | [12]; at 3.7 µM 5% | [12]; at 11.0 µM 7% | [12]; at 33.0 µM 18% | [12]; at 100.0 µM 59% | [13]; at 1.2 µM 19% | [13]; at 3.7 µM 45% | [13]; at 11.0 µM 69% | [14]; at 1.2 µM 1% | [14]; at 3.7 µM 3% | [14]; at 11.0 µM 5% | [14]; at 33.0 µM 11% | [14]; at 100.0 µM 66% | [15]; at 1.2 µM -2% | [15]; at 3.7 µM -6% | [15]; [17] -4% | [15]; at 11.0 µM 0% | [15]; at 33.0 µM 40% | [15]; [18] 23% | [1]; at 1.2 µM 9% | [1]; at 3.7 µM 11% | [1]; [17] -1% | [1]; at 11.0 µM 18% | [1]; at 33.0 µM 34% | [1]; [18] 16% | [1]; at 100.0 µM 67% | [2]; at 1.2 µM 3% | [2]; at 3.7 µM 4% | [2]; at 11.0 µM 13% | [2]; at 33.0 µM 40% | [3]; [17] 7% | [3]; [18] 48% | [4]; at 1.2 µM 8% | [4]; at 3.7 µM -1% | [4]; at 11.0 µM 3% | [4]; at 33.0 µM 16% | [4]; at 100.0 µM 55% | [5]; [17] -16% | [5]; [18] 30% | [5]; at 50.0 µM 61.1% | [6]; at 1.2 µM -2% | [6]; at 3.7 µM 4% | [6]; [17] -18% | [6]; at 11.0 µM 9% | [6]; at 33.0 µM 26% | [6]; [18] 34% | [6]; at 100.0 µM 63% | [7]; at 1.2 µM 1% | [7]; at 3.7 µM 4% | [7]; at 11.0 µM 8% | [7]; at 33.0 µM 31% | [8]; at 1.2 µM 5% | [8]; at 3.7 µM 6% | [8]; at 11.0 µM 13% | [8]; at 33.0 µM 37% | [16]; at 1.2 µM 11% | [16]; at 3.7 µM 18% | [16]; at 11.0 µM 30% | [16]; at 33.0 µM 61% | [9]; [17] 13% | [9]; [18] 55% | [10]; at 1.2 µM 19% | [10]; at 3.7 µM 33% | [10]; at 11.0 µM 48% | [10]; at 33.0 µM 69%

From PubChem BioAssay (NCI)
